# According to ChEMBL document CHEMBL1157539, “Thousands of chemical starting points for antimalarial lead identification” (Nature, 2010):
# Whole data set: some 13,000 compounds, median “IFI” near 4, cut for the highest 2% near 17. For the sample, the highest values were picked, then their nearest neighbours and some compounds at random.
# Experiment: GSK_TCMDC: Inhibition Frequency Index (IFI). The number of non-kinase HTS assays where a compound showed > 50 % inhibition, expressed as a percentage of the number of such assays in which the compound was tested
# Type: functional
row,SMILES,IFI [%]
1,O=C(NC1CCC(N2CCC(Cc3ccc(F)cc3)CC2)CC1)c1cc2ccccc2[nH]1 (stereo unspecified),14.7
2,COc1ccccc1C1CCN(C2CCC(NC(=O)/C=C/c3cc(F)cc(C(F)(F)F)c3)CC2)CC1 (stereo unspecified),11.5
3,N=C(NCCCCC1CCCCC1)c1cccc(C(=N)NCCCCC2CCCCC2)n1,19.9
4,CCc1ccc(CN2CCC(CNC(=O)c3cc(-c4cccc(Cl)c4)cs3)C2)cc1 (stereo unspecified),8.16
5,O=C(/C=C/C=C/c1ccc(Cl)c(Cl)c1)NCCCCCN1CCCC2CCCCC21 (stereo unspecified),5.19
6,Cc1cccc2nc(-c3cccc(-c4cccc(NC(=O)C(C)CN(C)C)c4)c3)[nH]c12 (stereo unspecified),3.6
7,CC(C)COc1ccc(Cl)cc1Cc1ccc(-c2nc3c(F)cccc3[nH]2)o1,15.5
8,CC(C)(C)c1ccc(NC(=O)c2cccc(CN3CCCN(Cc4cccc(Cl)c4)CC3)c2)cc1,7.86
9,CC(C)(C)c1ccc(-c2cc(C(=O)N[C@@H](CO)C(=O)O)on2)cc1.CC(C)(C)c1ccc(-c2nocc2C(=O)N[C@@H](CO)C(=O)O)cc1,0
10,CC(=O)Nc1nc(C(=O)Nc2ccc(-c3cccc(-c4nc5cc(C(F)(F)F)ccc5[nH]4)c3)cc2)cs1,6.03
11,COc1c(C2CCN(CCCCNC(=O)c3ccc(-c4ccc(Cl)cc4)c(O)c3)CC2)ccc2c1CCCC2,9.09
12,Oc1ccc(CCCNc2nc(NCc3ccccc3-c3ccccc3)nc(NC3CCNCC3)n2)cc1,15.2
13,CCOc1cc(C(=O)NC2CCN(Cc3ccccc3)C2)ccc1-c1nc2cc(Cl)ccc2[nH]1 (stereo unspecified),2.14
14,COc1ccccc1-c1cccc(-c2cccc(NC(=O)c3ccc([N+](=O)[O-])o3)c2)n1,11.9
15,Cc1ccc(CNC(=O)[C@H](Cc2ccccc2)Nc2cc(C)nc(NCC3CCCCC3)n2)cc1,24.3
16,Oc1ccc2ccccc2c1C=NNc1nc(=Nc2ccccc2)nc(N2CCOCC2)[nH]1,3.68
17,Cc1cccc(-c2cccc(CNc3nc(NCCc4ccc(O)cc4)nc(N4CCNCC4)n3)c2)c1,12.7
18,c1cc(CN2CCC(CCN3CCCCC3)CC2)cc(-c2cccc(-c3nc4ccccc4[nH]3)c2)c1,5.56
19,CCOc1ccc2ccccc2c1CNCCCCCCNCc1c(OCC)ccc2ccccc12,13

row,SMILES,IFI [%]
1,O=C(Cn1c(SCc2cccc(F)c2F)cc(=O)c2ccccc21)N(CCCn1ccnc1)Cc1ccc(-c2ccc(C(F)(F)F)cc2)cc1,2.17
2,Cc1cccc2nc(-c3ccc(-c4cccc(NC(=O)Nc5ccc(F)c(F)c5F)c4)cc3)[nH]c12,2.91
3,CC1(CCc2ccccc2)N=C(N)N=C(N)C1c1ccc(Cl)c(Cl)c1 (stereo unspecified),2.94
4,Cc1ccc(CNC(=O)[C@H](Cc2ccccc2)Nc2ccnc(NCC3CCCCC3)n2)cc1,11.1
5,Cc1noc(C)c1-c1cccc(CNCc2cccc(-c3cccc(-c4nc5ccccc5[nH]4)c3)c2)c1,3.92
6,CCC(C)c1cccc(C(C)CC)c1OCCCON1C(N)=NC(N)=NC1(C)C (stereo unspecified),24.1
7,CN(N=Cc1ccccc1)C(=N)NCCCC#Cc1cccc(CN2CCCC2)c1,4.23
8,O=c1[nH]ccc2nc(N[C@@H]3CCNC3)nc(Nc3cc(Cl)cc(Cl)c3)c12,16.7
9,CC1(CCc2ccccc2)N=C(Nc2ccc(Cl)cc2)N=C(N)C1c1ccc(Cl)c(Cl)c1 (stereo unspecified),26.6
10,CCCCOc1ccc(C(=O)C(CCC(CNC(C)(C)C)C(=O)c2ccc(OCCCC)cc2)CNC(C)(C)C)cc1 (stereo unspecified),25.4
11,O=C(Oc1ccc(C2CNCCc3c2cc(OC(=O)c2ccc(O)cc2)c(OC(=O)c2ccc(O)cc2)c3Cl)cc1)c1ccc(O)cc1 (stereo unspecified),5.07
12,CC(C)(C)c1ccc(OCCCON2C(N)=NC(N)=NC2(C)C)cc1,18.1
13,CCN(CC)CCn1c(=N)n(CC(O)c2ccc(Cl)c(Cl)c2)c2ccccc21 (stereo unspecified),6.52
14,OC(CNc1ccnc(Nc2cccc(Cl)c2)n1)c1ccccc1C(F)(F)F (stereo unspecified),20.4
15,COc1ccc2ncc(F)c(CCN3CC[C@@H](CNCc4nc5c(cc4C)SCC(=O)N5)C3)c2n1,5.83
16,CC(CN(C)C)C(=O)Nc1cccc(-c2cccc(-c3nc4ccccc4[nH]3)c2)c1 (stereo unspecified),5.41
17,N#Cc1cccc(Nc2nccc(NCC(O)c3ccc(C(F)(F)F)cc3)n2)c1 (stereo unspecified),20.4
18,COc1ccc(-c2ccccc2CNc2nc(NCCc3ccc(O)cc3)nc(N3CCNCC3)n2)cc1,13.4
19,CCOC(=O)c1ccc(NC(=O)N(Cc2ccc(-c3ccc(CN4CCNCC4)cc3)cc2)C2CCN(Cc3ccccc3)CC2)cc1,7.64

row,SMILES,IFI [%]
1,CCN(CC)CCN(Cc1ccc(-c2ccc(C(F)(F)F)cc2)cc1)C(=O)Cn1c(SCc2ccc(F)cc2)cc(=O)c2ccccc21,7.64
2,N=C(/N=C(/NCCCCCCN/C(=N\C(=N)Nc1ccc(Cl)cc1)N1CCCCC1)N1CCCCC1)Nc1ccc(Cl)cc1,10.9
3,C[C@@]12C[C@@H](Nc3nc(NCCc4ccc(O)cc4)nc(N4CCNCC4)n3)C[C@@H](C1)c1cccc(Cl)c1O2,20.9
4,O=C(Nc1ccccc1)N(Cc1cccc(-c2cccc(CNCCc3ccccc3)c2)c1)C1CCN(Cc2ccccc2)CC1,12.3
5,COc1cc(NCCCNCc2cn(S(=O)(=O)c3ccccc3)c3ccccc23)nc2ccccc12,8.96
6,NCCCN(Cc1ccc(Cl)c(Cl)c1)C(=O)Nc1ccc(Cl)c(Cl)c1,17.7
7,CCOc1cc2ncnc(Nc3ccc(OCc4c(F)cccc4F)c(OC)c3)c2cc1OCC,0
8,CCCCCC(NCCCC)c1ccc(OCCOc2ccc(C(CCCCC)NCCCC)cc2)cc1 (stereo unspecified),16.3
9,Cc1cccc(Nc2nc(N[C@@H]3CCCNC3)nc3cc[nH]c(=O)c23)c1,16.7
10,COc1cc(Cc2cnc(N)nc2N)cc(CC(C)O)c1O (stereo unspecified),0
11,CC(C)c1ccc(OCCCON2C(=N)N=C(N)NC2(C)C)cc1,6.34
12,Cc1cc(OCC2CCN(c3ncc(C(=O)NC4CC4)cc3Cl)CC2)ccc1F,9.8
13,CCOC(=O)c1c(-c2ccccc2)nc2c(sc3ccccc32)c1O,1.48
14,CC(C)CNCc1cccc(-c2ccc(CN(CCCN3CCN(C)CC3)C(=O)/C=C/c3ccccc3)cc2)c1,5.15
15,COc1cc(NCC(O)CNc2cc(OC)c3ccccc3n2)nc2ccccc12,8.51
16,CC(CN1CCN(C)CC1)C(=O)Nc1ccc(-c2cccc(-c3nc4ccccc4[nH]3)c2)cc1 (stereo unspecified),4.59
17,Cc1cc(N[C@@H](CC(C)C)C(=O)NCCc2ccccc2)nc(NCC2CCCCC2)n1,16.3
18,Cc1nc2nc(N)nc(N)c2c(C)c1Cc1ccc([N+](=O)[O-])cc1,1.6
